Test results taken from the supplement of paper PMC8728848.
The sample as a whole holds a higher share of the strongest signals than the screen did.

What was measured:
Assay in all cases: glycan array binding signal (z-score within array); higher = stronger binding
Details in all cases: glycan notation: IUPAC condensed, linker removed
[1] = target: Fuc(a1-2)Gal(b1-3)GlcNAc(b1-2)Man(a1-3)[Fuc(a1-2)Gal(b1-3)GlcNAc(b1-2)Man(a1-6)]Man(b1-4)GlcNAc(b1-4)GlcNAc
Summary of the method: (§1)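 Negative Z-scores can be read as non-binding. The Z-score is calculated within each array and then averaged across arrays of one protein sequence at different concentrations or buffers and across linkers. Arrays, 3228 in all, were curated from the Consortium for Functional Glycomics database and kept only where the protein sequence was available.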

[2] = target: Fuc(a1-2)Gal(b1-4)GlcNAc(b1-2)Man(a1-3)[Fuc(a1-2)Gal(b1-4)GlcNAc(b1-2)Man(a1-6)]Man(b1-4)GlcNAc(b1-4)GlcNAc
Summary of the method: as §1

[3] = target: Fuc(a1-2)Gal(b1-4)GlcNAc(b1-2)Man(a1-3)[Fuc(a1-2)Gal(b1-4)GlcNAc(b1-2)Man(a1-6)]Man(b1-4)GlcNAc(b1-4)[Fuc(a1-6)]GlcNAc
Summary of the method: as §1

[4] = target: Fuc(a1-2)Gal(b1-4)GlcNAc(b1-2)[Fuc(a1-2)Gal(b1-4)GlcNAc(b1-4)]Man(a1-3)[Fuc(a1-2)Gal(b1-4)GlcNAc(b1-2)Man(a1-6)]Man(b1-4)GlcNAc(b1-4)GlcNAc
Summary of the method: as §1

[5] = target: Fuc(a1-2)Gal(b1-4)[Fuc(a1-3)]GlcNAc
Summary of the method: as §1

[6] = target: Fuc(a1-2)Gal6S(b1-4)Glc6S
Summary of the method: as §1

[7] = target: Fuc(a1-2)[Gal(a1-3)]Gal(b1-4)GlcNAc(b1-3)[Fuc(a1-2)[Gal(a1-3)]Gal(b1-4)GlcNAc(b1-6)]GalNAc
Summary of the method: as §1

[8] = target: Fuc(a1-2)[GalNAc(a1-3)]Gal(b1-4)GlcNAc(b1-3)GalNAc
Summary of the method: as §1

[9] = target: Fuc(a1-2)[GalNAc(a1-4)]Gal(b1-4)GlcNAc
Summary of the method: as §1

[10] = target: Fuc(a1-3)[Gal(b1-4)]GlcNAc(b1-2)Man(a1-3)[Fuc(a1-3)[Gal(b1-4)]GlcNAc(b1-2)Man(a1-6)]Man(b1-4)GlcNAc(b1-4)GlcNAc
Summary of the method: as §1

[11] = target: Gal(a1-3)Gal(b1-3)GlcNAc
Summary of the method: as §1

[12] = target: Gal(a1-3)Gal(b1-3)GlcNAc(b1-2)Man(a1-3)[Gal(a1-3)Gal(b1-3)GlcNAc(b1-2)Man(a1-6)]Man(b1-4)GlcNAc(b1-4)GlcNAc
Summary of the method: as §1

[13] = target: Gal(a1-3)Gal(b1-3)GlcNAc(b1-6)GalNAc
Summary of the method: as §1

[14] = target: Gal(a1-3)Gal(b1-3)[Fuc(a1-4)]GlcNAc(b1-2)Man(a1-3)[Gal(a1-3)Gal(b1-3)[Fuc(a1-4)]GlcNAc(b1-2)Man(a1-6)]Man(b1-4)GlcNAc(b1-4)GlcNAc
Summary of the method: as §1

[15] = target: Gal(a1-3)Gal(b1-4)GlcNAc
Summary of the method: as §1

[16] = target: Gal(a1-3)Gal(b1-4)GlcNAc(b1-3)GalNAc
Summary of the method: as §1

[17] = target: Gal(a1-4)Gal(b1-3)GlcNAc(b1-2)Man(a1-3)[Gal(a1-4)Gal(b1-3)GlcNAc(b1-2)Man(a1-6)]Man(b1-4)GlcNAc(b1-4)GlcNAc
Summary of the method: as §1

[18] = target: Gal(b1-3)GalNAc(a1-3)[Fuc(a1-2)]Gal(b1-4)GlcNAc
Summary of the method: as §1

[19] = target: Gal(b1-3)GalNAc(b1-4)[Neu5Ac(a2-3)]Gal(b1-4)Glc
Summary of the method: as §1

[20] = target: Gal(b1-3)GlcNAc(b1-3)Gal(b1-4)GlcNAc(b1-3)Gal(b1-4)GlcNAc(b1-2)[Gal(b1-3)GlcNAc(b1-3)Gal(b1-4)GlcNAc(b1-3)Gal(b1-4)GlcNAc(b1-6)]Man(a1-6)[Gal(b1-3)GlcNAc(b1-3)Gal(b1-4)GlcNAc(b1-3)Gal(b1-4)GlcNAc(b1-2)Man(a1-3)]Man(b1-4)GlcNAc(b1-4)[Fuc(a1-6)]GlcNAc
Summary of the method: as §1

[21] = target: Gal(b1-3)[Fuc(a1-4)]GlcNAc(b1-6)GalNAc
Summary of the method: as §1

[22] = target: Gal(b1-3)[Neu5Ac(b2-6)]GalNAc
Summary of the method: as §1

[23] = target: Gal(b1-4)GlcNAc(b1-2)Man(a1-3)[Gal(b1-4)GlcNAc(b1-2)Man(a1-6)][Gal(b1-4)GlcNAc(b1-4)]Man(b1-4)GlcNAc(b1-4)[Fuc(a1-6)]GlcNAc
Summary of the method: as §1

[24] = target: Gal(b1-4)GlcNAc(b1-3)Gal(b1-4)Glc
Summary of the method: as §1

[25] = target: Gal(b1-4)GlcNAc(b1-3)Gal(b1-4)GlcNAc(b1-3)Gal(b1-4)GlcNAc(b1-2)Man(a1-3)[Gal(b1-4)GlcNAc(b1-3)Gal(b1-4)GlcNAc(b1-3)Gal(b1-4)GlcNAc(b1-2)Man(a1-6)]Man(b1-4)GlcNAc(b1-4)GlcNAc
Summary of the method: as §1

[26] = target: Gal(b1-4)GlcNAc(b1-3)Gal(b1-4)GlcNAc(b1-3)Gal(b1-4)GlcNAc(b1-3)Gal(b1-4)GlcNAc(b1-2)Man(a1-3)[Gal(b1-4)GlcNAc(b1-3)Gal(b1-4)GlcNAc(b1-3)Gal(b1-4)GlcNAc(b1-3)Gal(b1-4)GlcNAc(b1-2)Man(a1-6)]Man(b1-4)GlcNAc(b1-4)GlcNAc
Summary of the method: as §1

[27] = target: Gal(b1-4)GlcNAc(b1-3)Gal(b1-4)GlcNAc(b1-3)Gal(b1-4)GlcNAc(b1-3)Gal(b1-4)GlcNAc(b1-3)Gal(b1-4)GlcNAc(b1-2)Man(a1-3)[Gal(b1-4)GlcNAc(b1-3)Gal(b1-4)GlcNAc(b1-3)Gal(b1-4)GlcNAc(b1-3)Gal(b1-4)GlcNAc(b1-3)Gal(b1-4)GlcNAc(b1-2)Man(a1-6)]Man(b1-4)GlcNAc(b1-4)GlcNAc
Summary of the method: as §1

[28] = target: Gal(b1-4)GlcNAc(b1-3)Gal(b1-4)GlcNAc(b1-6)[Gal(b1-3)]GalNAc
Summary of the method: as §1

[29] = target: Gal(b1-4)GlcNAc(b1-6)[Gal(b1-3)]GalNAc
Summary of the method: as §1

[30] = target: Gal3S4S(b1-4)GlcNAc
Summary of the method: as §1

[31] = target: Gal6P(b1-4)GlcNAc
Summary of the method: as §1

[32] = target: GalNAc4S6S(b1-4)GlcNAc
Summary of the method: as §1

[33] = target: GlcNAc(b1-2)[GlcNAc(b1-4)]Man(a1-3)[GlcNAc(b1-4)][GlcNAc(b1-2)[GlcNAc(b1-6)]Man(a1-6)]Man(b1-4)GlcNAc(b1-4)[Fuc(a1-6)]GlcNAc
Summary of the method: as §1

[34] = target: GlcNAc(b1-3)Gal(b1-4)GlcNAc(b1-3)Gal(b1-4)GlcNAc(b1-3)Gal(b1-4)GlcNAc(b1-3)Gal(b1-4)GlcNAc(b1-2)[GlcNAc(b1-3)Gal(b1-4)GlcNAc(b1-3)Gal(b1-4)GlcNAc(b1-3)Gal(b1-4)GlcNAc(b1-3)Gal(b1-4)GlcNAc(b1-6)]Man(a1-6)[GlcNAc(b1-3)Gal(b1-4)GlcNAc(b1-3)Gal(b1-4)GlcNAc(b1-3)Gal(b1-4)GlcNAc(b1-3)Gal(b1-4)GlcNAc(b1-2)Man(a1-3)]Man(b1-4)GlcNAc(b1-4)[Fuc(a1-6)]GlcNAc
Summary of the method: as §1

[35] = target: GlcNAc(b1-3)Gal(b1-4)GlcNAc(b1-6)[GlcNAc(b1-3)]Gal(b1-4)GlcNAc
Summary of the method: as §1

[36] = target: GlcNAc(b1-4)Gal(b1-4)GlcNAc
Summary of the method: as §1

[37] = target: GlcNAc(b1-4)GlcNAc(b1-4)GlcNAc(b1-4)GlcNAc(b1-4)GlcNAc
Summary of the method: as §1

[38] = target: GlcNAc(b1-4)GlcNAc(b1-4)GlcNAc(b1-4)GlcNAc(b1-4)GlcNAc(b1-4)GlcNAc
Summary of the method: as §1

[39] = target: GlcNAc(b1-6)GalNAc
Summary of the method: as §1

[40] = target: Man(a1-2)Man(a1-2)Man(a1-3)Man
Summary of the method: as §1

[41] = target: Man(a1-3)[Man(a1-6)]Man
Summary of the method: as §1

[42] = target: Neu5Ac(a2-3)Gal(b1-3)GalNAc(b1-3)Gal(a1-4)Gal(b1-4)Glc
Summary of the method: as §1

[43] = target: Neu5Ac(a2-3)Gal(b1-3)[Fuc(a1-4)]GlcNAc(b1-3)Gal(b1-3)[Fuc(a1-4)]GlcNAc
Summary of the method: as §1

[44] = target: Neu5Ac(a2-6)Gal(b1-4)Glc
Summary of the method: as §1

[45] = target: Neu5Ac(a2-6)Gal(b1-4)GlcNAc
Summary of the method: as §1

[46] = target: Neu5Ac(a2-6)Gal(b1-4)GlcNAc(b1-2)Man(a1-3)Man(b1-4)GlcNAc(b1-4)GlcNAc
Summary of the method: as §1

[47] = target: Neu5Ac(a2-6)Gal(b1-4)GlcNAc(b1-2)Man(a1-3)[GlcNAc(b1-2)Man(a1-6)]Man(b1-4)GlcNAc(b1-4)GlcNAc
Summary of the method: as §1

[48] = target: Neu5Ac(a2-6)Gal(b1-4)GlcNAc(b1-3)Gal(b1-4)GlcNAc(b1-3)[Neu5Ac(a2-6)Gal(b1-4)GlcNAc(b1-3)Gal(b1-4)GlcNAc(b1-6)]GalNAc
Summary of the method: as §1

[49] = target: Neu5Ac(b2-6)GalNAc
Summary of the method: as §1

[50] = target: Neu5Gc(a2-6)Gal(b1-4)GlcNAc
Summary of the method: as §1

B1: PX9937I-bfa-538-26-538 (Bacteroides fragilis) (protein)
chain: DKLDLSPIDYYGSGSYWKTEAQATAYIDGIHKHLRDAAWQHTITFGELRGGRFITGASSDGMGVSNGDIILQNFDETHTGVSKFGDLFGRITNLNLFIARVTDATYLSDEMKNFYLGEVYGLRAFYYFDLYRIYGGVPLRLTADVVEGVIDPNKLYMARSTPKEVMTQIKSDLNKSMEYFGNMNDFDPYKRGKKVYWSKAATECLMGEVYLWTSKVTTGDDVANPADLTIAKTHLESVLNNYNLKMLDDFSQVFNAKNKANDEIIFAIRFLEGEATNSNGTFTYNVGTGSTKNRYQANGEVFGDALDIQNTGNQTYEYNKAVYQNFDDADTRKEATFIASYNKDGKTGELSLYGTHVRKNIGYVNAQGARVYCGDYIFYRLPWVYLTLAEIANMEGDNAAVAKYINLVRKRAYGNAWDETLYAYPETADFTTNELAILHEKDKEFIQEGQRWWDLRRMTLTKGGTPLVFCKEGSLLGDAPILNKSTEAHKLLWPIEKTMLNKDPALEQTPGYK
- glycan array binding signal (z-score) [1]: 5.41
- glycan array binding signal (z-score) [2]: 3.93
- glycan array binding signal (z-score) [3]: 1.57
- glycan array binding signal (z-score) [4]: 1.02
- glycan array binding signal (z-score) [5]: -0.821
- glycan array binding signal (z-score) [6]: 2.55
- glycan array binding signal (z-score) [7]: -0.413
- glycan array binding signal (z-score) [8]: -0.541
- glycan array binding signal (z-score) [9]: 1.66
- glycan array binding signal (z-score) [10]: 3.92
- glycan array binding signal (z-score) [11]: 0.142
- glycan array binding signal (z-score) [12]: 0.317
- glycan array binding signal (z-score) [13]: 0.142
- glycan array binding signal (z-score) [14]: 3.11
- glycan array binding signal (z-score) [15]: -0.994
- glycan array binding signal (z-score) [16]: -1.27
- glycan array binding signal (z-score) [17]: 4.73
- glycan array binding signal (z-score) [18]: -0.45
- glycan array binding signal (z-score) [19]: -0.928
- glycan array binding signal (z-score) [20]: 2.69
- glycan array binding signal (z-score) [21]: 2.39
- glycan array binding signal (z-score) [22]: -0.133
- glycan array binding signal (z-score) [23]: 1.11
- glycan array binding signal (z-score) [24]: 0.127
- glycan array binding signal (z-score) [25]: 6.36
- glycan array binding signal (z-score) [26]: 1.43
- glycan array binding signal (z-score) [27]: 1.74
- glycan array binding signal (z-score) [28]: 3.46
- glycan array binding signal (z-score) [29]: -0.735
- glycan array binding signal (z-score) [30]: 0.428
- glycan array binding signal (z-score) [31]: -0.37
- glycan array binding signal (z-score) [32]: -0.708
- glycan array binding signal (z-score) [33]: -0.615
- glycan array binding signal (z-score) [34]: 0.041
- glycan array binding signal (z-score) [35]: -0.068
- glycan array binding signal (z-score) [36]: 1.65
- glycan array binding signal (z-score) [37]: 1.25
- glycan array binding signal (z-score) [38]: -0.198
- glycan array binding signal (z-score) [39]: 0.252
- glycan array binding signal (z-score) [40]: 0.241
- glycan array binding signal (z-score) [41]: 0.95
- glycan array binding signal (z-score) [42]: -1
- glycan array binding signal (z-score) [43]: -1.26
- glycan array binding signal (z-score) [44]: -0.274
- glycan array binding signal (z-score) [45]: -0.419
- glycan array binding signal (z-score) [46]: 3.63
- glycan array binding signal (z-score) [47]: -0.591
- glycan array binding signal (z-score) [48]: -0.643
- glycan array binding signal (z-score) [49]: -0.386
- glycan array binding signal (z-score) [50]: -0.339
